PubChem BioAssay (NCI)
Compounds without any hit were thinned out: in the full panel of roughly 79,000, 15% have a hit. No stated cut-off is given here; in the data, active means growth inhibition above about 70%; inactive means the rest. Where a SMILES comes first, the peptide text is derived from it. [ ]: non-standard residue; d: D form. The star is where a group is joined. ξ: configuration not given here. ξV = CC(C)C(N)C(=O)O; ClAc = O=C(CCl)*

Assays:
[1] = NCI Yeast Anticancer Drug Screen. Data for the rad50 strain (AID 155);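 further: 0% = growth of vehicle-only cultures of the same strain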; conditions: S. cerevisiae rad50 strain growth inhibition; at 50.0 µM; active compounds read high
How it was run: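 Cells are treated with compound, grown, and their growth is then scored against vehicle-only cultures of the same repair-deficient yeast strain.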

[2] = NCI Yeast Anticancer Drug Screen. Data for the mec2-1 strain (AID 157); conditions: S. cerevisiae mec2-1 strain, at 50.0 µM, active compounds read high
How it was run: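 mec2-1 yeast strain, carrying an alteration in DNA damage repair or cell cycle control, was exposed to compounds; growth inhibition was measured relative to vehicle-treated controls.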

[3] = NCI Yeast Anticancer Drug Screen. Data for the mlh1 rad18 strain (AID 175); conditions: S. cerevisiae mlh1 rad18 strain growth inhibition; at 50.0 µM; active compounds read high
How it was run: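 Growth inhibition of the yeast strain was measured after compound exposure and expressed relative to vehicle-treated controls. The strain carries defined defects in DNA damage repair.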

Measured: growth inhibition

O=C(/C=C/C=C/c1ccccc1)c1ccc(Cl)cc1
inactive: [1] -12.3% | [2] -27.4% | [3] 3.5%

COc1ccc(C(C#N)N2CCOCC2)cc1 (stereo not given)
inactive: [1] 17.8% | [2] -11.7% | [3] 5.35%

CCOc1ccc(/C=C(/C#N)C(N)=O)cc1
inactive: [1] 9.7% | [2] -8.1% | [3] 9.05%

Nc1ccccc1CCc1ccccc1N
inactive: [1] 18.2% | [2] -10.1% | [3] 12.4%

c1coc(-c2nc(N=C3N=c4ccccc4=N3)[nH]c2-c2ccco2)c1
inactive: [1] 16.6% | [2] 18.9% | [3] 4%

CC12CC3(C)CC(C)(C1)CC(C(Cl)C(=O)O)(C2)C3 (stereo not given)
inactive: [1] 50.7% | [2] 22.8% | [3] 29.2%

Cc1ccc(COC(=O)c2cccnc2)cc1
inactive: [1] -16.4% | [2] -18.6% | [3] 8.65%

O=C(O)/C=C\C(=O)Nc1ccccc1NC(=O)/C=C/C(=O)O
inactive: [1] 3.45% | [2] -26.1% | [3] -16.2%

Oc1ccccc1C=Nc1ccccc1C(F)(F)F
inactive: [1] -7.3% | [2] -19.9% | [3] 25.2%

O=C(O)C1=C(C2CCCCC2)C(=O)c2ccccc21
inactive: [1] 7.75% | [2] -15.8% | [3] 20.9%

Cc1ccc(N2C(=O)CC(Sc3ccccc3N)C2=O)cc1 (stereo not given)
inactive: [1] -8.75% | [2] -17.4% | [3] -9.3%

CCOC(=O)c1sc(N)c(C(=O)OCC)c1C
inactive: [1] -38.2% | [2] -46.8% | [3] -20.1%

CCCCCCCCCC(O)CCCCC (stereo not given)
inactive: [1] -1.85% | [2] -21.2% | [3] 15.3%

CCOc1ccc(Br)cc1/C=N/NS(=O)(=O)c1ccc(C)cc1
inactive: [1] 46.7% | [2] 29.1% | [3] 8.35%

Cc1ccc(NC(=O)/C=C/C(=O)O)c(NC(=O)/C=C/C(=O)O)c1
inactive: [1] 4.8% | [2] -1.15% | [3] 28.8%

OCCN(CCO)C(CO)(CO)CO
inactive: [1] 0.7% | [2] -12.8% | [3] 24.8%

CCCCCCCCCCCC(O)CCCCC (stereo not given)
inactive: [1] -15% | [2] -48.4% | [3] -38.9%

Cc1ccc(S(=O)(=O)N2CCC(O)(c3ccccc3)CC2)cc1
inactive: [1] -3.05% | [2] -36.3% | [3] -2.7%

CS(=O)(=O)c1ccc(NN)c([N+](=O)[O-])c1 (tested in a mixture with another compound)
inactive: [1] -25.7% | [2] -46.8% | [3] -39.1%

Cc1ccc(CNc2cccc([N+](=O)[O-])c2)cc1
inactive: [1] 8.6% | [2] -13.6% | [3] 1.8%

O=c1oc(-c2ccc(Cl)cc2)nc2cc(Cl)ccc12
inactive: [1] -20.6% | [2] -14.7% | [3] -20.8%

COc1ccc(C(C(N)=O)N2CCCC2)cc1 (stereo not given)
inactive: [1] 1% | [2] -19.6% | [3] 16.6%

COc1ccc(-c2coc3ccc4ccccc4c3c2=O)cc1OC
inactive: [1] 16% | [2] -15.1% | [3] 7.25%

CCOC(=O)c1c(C)nc(C)c(C(=O)OCC)c1-c1cccc([N+](=O)[O-])c1
inactive: [1] 29.1% | [2] 2.35% | [3] 25.9%

COc1ccc(C(=O)CC2CCCC(CC(=O)c3ccc(OC)cc3)N2C)cc1 (stereo not given)
inactive: [1] 5.4% | [2] -6.05% | [3] 30.4%

CC(=O)Nc1ccc(/C=C/C(=O)c2ccc(Cl)cc2)cc1
inactive: [1] 18.2% | [2] -4.65% | [3] 2.75%

CN(Cc1ccccc1)Cc1ccccc1
inactive: [1] 8.4% | [2] -3.9% | [3] 14.7%

CC(C)CC(Br)C(=O)NC(CC(C)C)C(=O)O (stereo not given)
inactive: [1] -26.2% | [2] -27.9% | [3] -23.2%

CCC(=O)N/N=C/C=N/NC(=O)c1ccncc1
inactive: [1] -30.7% | [2] -31.8% | [3] -7.25%

CC(C)C(NC(=O)CNC(=O)CCl)C(=O)O (stereo not given) (ClAc-Gly-[ξV]-OH)
inactive: [1] 7.6% | [2] -16.5% | [3] 4.1%
